# TDP1 cell CPT: qHTS for Inhibitors of human tyrosyl-DNA phosphodiesterase 1 (TDP1): qHTS in cells in presence of CPT; 12% of 420,000 active; AID 686979, 2013; Potency, µM (highest dose often 46.2 µM), for inactives: at the top dose activity change, negative = growth inhibition, most hits filed as inhibitors; chicken DT40 Tdp1-/-;hTDP1 cells + 20 nM CPT, ATP luminescence, 48 h; further: potency means the concentration at half of the fitted maximal effect; nearly all actives have a fitted effect of over 55% in size
#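 Cell growth measured by CellTiter-Glo luminescence after a minimum 48 h, 37 C compound exposure with 20 nM CPT in Tdp1-knockout DT40 cells stably expressing hTDP1, seeded 400/well; qHTS titration format.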
# DT40 TDP1 no CPT: qHTS for Inhibitors of human tyrosyl-DNA phosphodiesterase 1 (TDP1): qHTS in cells in absence of CPT; 15% of 420,000 active; DT40 Tdp1-/- hTDP1 cells, no CPT, ATP luminescence, 48 h; Potency, µM (series often up to 46.2 µM), inactives show top-dose activity change, negative = growth inhibition, most hits filed as inhibitors; AID 686978, 2013; further: potency means the concentration at half of the fitted maximal effect; nearly all actives have a fitted effect of over 55% in size
#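 A cellular qHTS used chicken DT40 cells lacking endogenous Tdp1 but carrying stably transfected human TDP1. Compounds were applied without camptothecin, and cell growth kinetics were judged by ATP-dependent luminescence after ≥48 hr.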
# IL-1B inflam inh: qHTS for Inhibitors of Inflammasome Signaling: IL-1-beta AlphaLISA Primary Screen; activity change, % at 57.5 µM; 4.7% of 360,000 active; THP-1 LPS/ATP IL-1B secretion, AlphaLISA, 16 h; stronger effect = lower value; in the data active means activity change below about -50%; inconclusive means mostly about -30% to -49%
#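 Secreted IL-1B measured by AlphaLISA bead assay after 16 h compound exposure of THP-1 cells; compounds (final up to 57.5 uM) added 1 h before LPS (250 ng/mL) and ATP (1.25 mM) stimulation; lower signal means less secretion.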
# RORgamma inh: qHTS for inhibitors of ROR gamma transcriptional activity; Nuclear receptor ROR-gamma (Mus musculus), P51450; Drosophila S2 Gal4-RORgamma UAS-luciferase reporter, 20 h; Potency, µM (top dose mostly 53.6 µM), without a hit: at the highest dose activity change, negative = inhibition, usual class: inhibitors; 5.4% of 310,000 active; further: potency means the concentration at half of the fitted maximal effect; nearly all actives have a fitted effect of over 60% in size
# Target sequence (P51450 whole entry, looked up, the tested form may be a part): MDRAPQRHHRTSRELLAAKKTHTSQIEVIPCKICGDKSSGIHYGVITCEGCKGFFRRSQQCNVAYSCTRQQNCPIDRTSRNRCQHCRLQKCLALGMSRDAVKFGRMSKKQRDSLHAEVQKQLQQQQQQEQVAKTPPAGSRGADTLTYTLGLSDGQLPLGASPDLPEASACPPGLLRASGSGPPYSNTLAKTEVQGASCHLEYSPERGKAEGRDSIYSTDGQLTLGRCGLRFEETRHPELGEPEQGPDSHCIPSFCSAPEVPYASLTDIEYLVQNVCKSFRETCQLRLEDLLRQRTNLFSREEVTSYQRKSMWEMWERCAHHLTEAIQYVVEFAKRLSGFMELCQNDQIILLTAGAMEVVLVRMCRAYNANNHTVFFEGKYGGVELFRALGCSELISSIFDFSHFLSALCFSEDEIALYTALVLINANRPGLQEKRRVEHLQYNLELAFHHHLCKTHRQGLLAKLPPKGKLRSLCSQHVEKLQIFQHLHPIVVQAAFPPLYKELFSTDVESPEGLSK
#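 Using a luciferase readout, inhibitors were identified by reduced reporter activity in Drosophila cells coexpressing a copper-inducible Gal4–ROR gamma fusion and UAS-driven Photinus luciferase, incubated 20 hr after 700 uM copper sulfate.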
# ELG1 DNA repair: qHTS screen for small molecules that inhibit ELG1-dependent DNA repair in human embryonic kidney (HEK293T) cells expressing luciferase-tagged ELG1. HEK293T ELG1-luciferase reporter, luminescence, 16 h; DNA damage induced by 5-fluorouridine. Potency, µM (series often up to 46.1 µM), for the others: at the top dose activity change, negative = inhibition, most hits filed as inhibitors. 2.3% of 330,000 active. AID 504467, 2011; further: potency means the concentration at half of the fitted maximal effect; nearly all actives have a fitted effect of over 55% in size
#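 Quantitative HTS, concentration-response format. 2,000 cells/well co-treated with 5-fluorouridine and compound, 16 hr in 5% CO2 at 37 °C; ONE-Glo luminescence read after 30 min.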
# VP16 counter: VP16 counterscreen qHTS for inhibitors of ROR gamma transcriptional activity | Drosophila S2 Gal4-VP16 UAS-luciferase, luminescence, 20 h | Potency, µM (titrated, usually from 53.6 µM), inactives show at the top dose activity, negative = inhibition, hits mostly inhibitors | 3.5% of 310,000 active;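 further: Gal4-VP16 expression switched on by copper sulfate through the metallothionein promoter; potency means the concentration at half of the fitted maximal effect; nearly all actives have a fitted effect of over 50% in size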
# * = called active by the depositor; ? = inconclusive; . = not tested or not shown; [ ] = dose if it differs, or a comment. Sampled rows, rich in hits. Any-hit rate of the full collection: about 21%. Unless noted, the call rests on the fitted dose curve; in most records, active means well fitted curve in the direction sought with a large enough effect; inconclusive means small, poorly fitted or top-dose-only effect, or another doubt; inactive means no such curve, though single readings can be large; an effect the other way counts as inactive or inconclusive. On the % scale 0 is the no-effect control and ±100 the full control effect.
SMILES,TDP1 cell CPT,DT40 TDP1 no CPT,IL-1B inflam inh,RORgamma inh,ELG1 DNA repair,VP16 counter
C/C(N)=C(/C#N)C(=O)COC(=O)C1CCC(C(C)(C)C)CC1 (stereo unspecified),-15%,?,8,-2%,-24%,?
O=C(Cn1cnc([N+](=O)[O-])c1)c1ccc(Cl)cc1,-23%,-12%,12,.,5%,.
CC1CCCN(C(=O)c2ccc(Cl)c(S(=O)(=O)N3CCCCCC3)c2)C1 (stereo unspecified),?,18µM*,-7,.,?,.
CC1(C(=O)NS(=O)(=O)C2CC2)CCCN(C(=O)C2(c3ccc(Cl)cc3)CCCC2)C1 (stereo unspecified),?,12µM*,33,.,.,.
CCN(CC)S(=O)(=O)c1ccc2c(c1)c(=O)c(C(=O)N(C)Cc1ccccc1)cn2C,4%,-12%,.,.,.,.
Cc1ccc(CNC(=O)CC2Oc3ccccc3NC2=O)cc1 (stereo unspecified),-1%,-17%,.,.,.,.
Cc1ccc2nc(NC(=O)CSc3nccn3Cc3ccccc3)sc2c1,26µM*,?,.,.,.,.
O=C(CN1C(=O)c2cccc3cccc1c23)N1CCN(Cc2ccc3c(c2)OCO3)CC1,?,21µM*,-16,?,?,?
CN1CCN(c2ncnc3ccc(-c4ccc(C(=O)N(C)C)cc4)cc23)CC1,6%,3%,.,-10%,.,-4%
COc1cccc2c(=O)c(SC(F)(F)C(F)C(F)(F)F)c(C)[nH]c12 (stereo unspecified),?,18µM*,14,-4%,1%,-7%
CC(C)CC1Nc2ncnc(N3CCOCC3)c2N(Cc2ccc(Br)cc2)C1=O (stereo unspecified),?,?,10,.,2%,.
COc1ccc(Nc2nc(-c3cccc(OC)c3O)nc3ccccc23)cc1,?,16µM*,-7,28%,?,2%
CCN(CC)CCOC(=O)c1c(C)n(C)c2ccc(OC)cc12,-8%,-5%,8,-26%,-18%,-2%
O=C(C1CCCN(S(=O)(=O)c2cnc[nH]2)C1)N1CCN(c2ccc(Cl)cc2)CC1 (stereo unspecified),13µM*,18µM*,12,?,-16%,-1%
O=C(NC(=S)NNC(=O)c1ccccc1[N+](=O)[O-])c1ccccc1,?,?,22,4.5µM*,4%,3.2µM*
COc1ccc2[nH]c(=O)c(CNc3ccccc3OC)cc2c1,6.5µM*,13µM*,-12,7%,-13%,0%
CCOC(=O)N1CCN(c2nc(-c3cccs3)nc3ccccc23)CC1,23µM*,15µM*,?,31%,?,7%
Cc1ccc2nc(-c3ccccc3)c(Cc3cccc(Cl)c3)n2c1,21µM*,18µM*,-5,.,.,.
Cc1nnc(N/N=C/c2c[nH]c3ccccc23)[nH]c1=O,?,1%,0,-13%,17%,1%
COc1cccc(NC(=O)COc2cccc3c2CCNC3=O)c1,?,-28%,45,.,?,.
O=C(CCC(=O)N(CC(=O)NC1CCCC1)c1ccc(F)cc1)Nc1nccs1,1%,1%,0,1%,16%,10%
COc1ccc(C(=O)NC(=S)NNC(=O)c2ccc(C)cc2)cc1,?,?,32,.,.,.
COc1cc(C(=O)NC(=S)Nc2ccccc2N2CCOCC2)cc(OC)c1OC,18µM*,12µM*,-15,-16%,-4%,-13%

# Screens from PubChem.
